Measurements as given in PubChem BioAssay AID1053118 (Broad Institute, 2014).
Results with a measured potency or affinity are listed apart. Calls of active or inactive are those of the source.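 The calls were made as follows: active = fitted half-maximal concentration for ATP signal loss at most twice the top valid dose; inconclusive = flat curve between -70 and -30%, or an invalid fit; inactive = flat within ±30%, wrong direction, or potency past limit.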

Test: HepG2 cell cytotoxicity, dose response, cytotoxicity control, cherry-picks, set 5 (AID 1053118)
Conditions: HepG2 viability, ATP luminescence, 72 h; series mostly up to 26 µM

Structure (SMILES)	outcome
O=C(CC1Nc2ccccc2NC1=O)Nc1ccc2c(c1)OCO2 (stereo not given)	inactive
C[C@H]1CN([C@@H](C)CO)C(=O)c2cccc(NC(=O)Nc3ccc(C(F)(F)F)cc3)c2O[C@H]1CN(C)C(=O)Nc1cccc2ccccc12	inactive
CN1c2ccc(-c3ccccc3)cc2[C@@H]2[C@@H](CCN2C(=O)CN2CCOCC2)[C@@H]1CO	inactive
COC(=O)C[C@H]1CC[C@@H]2[C@@H](COc3ccc(NC(=O)Cc4cccs4)cc3C(=O)N2C)O1	inactive
O=C(c1cccnc1)N1C[C@H]2[C@@H](c3ccccc31)[C@H](CO)N2CC1CCCC1	inactive
COC(=O)C[C@@H]1CC[C@H]2[C@H](COc3ccc(NC(=O)Cc4cccs4)cc3C(=O)N2C)O1	inactive
Cc1cc(C)n2ncc(C(=O)NCc3ccc(Cl)cc3)c2n1	inactive
O=S(=O)(c1ccccc1F)N1CC[C@@H]2[C@H]1c1cc(-c3cccc(F)c3)ccc1N[C@@H]2CO	inactive
C[C@@H]1CN([C@H](C)CO)C(=O)c2cc(-c3ccccc3)cnc2O[C@H]1CN(C)C(=O)c1cccc(F)c1	inactive
CSc1ccccc1C(=O)C1CCCN(C(=O)CCc2cccnc2)C1 (stereo not given)	inactive
CCCCNC(=O)Nc1nc2ccc(CC)cc2s1	inactive
COCC(C)n1c(SCc2nc(N)nc(Nc3ccccc3C)n2)nc2ccccc2c1=O (stereo not given)	inactive
O=C(CCC(=O)c1cccs1)NCc1cccnc1	inactive
O=C(Nc1nc(-c2ccncc2)cs1)C1COc2ccccc2O1 (stereo not given)	inactive
C[C@@H]1CN([C@H](C)CO)C(=O)c2cc(NC(=O)C3CCCCC3)ccc2O[C@@H]1CN(C)Cc1ccc(-c2ccccc2)cc1	inactive
O=C(CCNS(=O)(=O)c1cccc2nonc12)NC1CCCc2ccccc21 (stereo not given)	inactive
CN(C)C(=O)c1ccc(-c2ccc3c(c2)[C@@H]2[C@@H](CCN2C(=O)c2ccc(F)cc2)[C@H](CO)N3C)cc1	inactive
COc1ccc(C)cc1N(CC(=O)Nc1cccc(N(C)S(C)(=O)=O)c1)S(C)(=O)=O	inactive

Structure (SMILES)	outcome
O=C(Nc1ccccc1F)N1C[C@H]2[C@@H](c3ccccc31)[C@H](CO)N2C(=O)C1CC1	inactive
C[C@@H]1CN([C@@H](C)CO)C(=O)c2cc(-c3ccccc3)cnc2O[C@@H]1CN(C)C(=O)c1cccc(F)c1	inactive
COCC(=O)Nc1ccc2c(c1)C(=O)N(C)[C@H]1CC[C@H](CC(=O)NCc3ccccc3Cl)O[C@@H]1CO2	inactive
O=S(=O)(c1cccc(F)c1)N1CC[C@@H]2[C@H]1c1cc(-c3cccc(F)c3)ccc1N[C@@H]2CO	inactive
CCN(Cc1ccncc1)C(=O)c1ccc2c(c1)S(=O)(=O)c1ccccc1C2=O	inactive
COCC(=O)Nc1ccc2c(c1)C(=O)N(C)[C@@H]1CC[C@H](CC(=O)NCc3ccccc3Cl)O[C@@H]1CO2	inactive
C[C@H](O)C#Cc1ccc2c(c1)O[C@@H](CN(C)C)[C@H](C)CN([C@H](C)CO)S2(=O)=O	inactive
Cc1ccc(S(=O)(=O)N2CC3(C)CN(S(=O)(=O)c4ccc(C)cc4)CC(C)(C2)C3=O)cc1	inactive
O=C(c1cccnc1)N1C[C@H]2[C@@H](c3ccccc31)[C@@H](CO)N2CC1CCCC1	inactive
COCC(=O)Nc1ccc2c(c1)C(=O)N(C)[C@@H]1CC[C@@H](CC(=O)NCc3ccccc3Cl)O[C@H]1CO2	inactive
C[C@@H]1CN([C@@H](C)CO)C(=O)c2cc(-c3ccccc3)cnc2O[C@@H]1CN(C)Cc1ccccc1	inactive
O=S(=O)(c1ccccc1F)N1CC[C@H]2[C@H](CO)Nc3ccc(-c4cccc(F)c4)cc3[C@H]21	inactive
COc1ccc(-c2oc3ncnc(NCCCN4CCOCC4)c3c2-c2ccc(OC)cc2)cc1	inactive
Cc1cccc(NC(=O)Nc2ccc(S(=O)(=O)Nc3onc(C)c3C)cc2)c1	inactive
Cc1cc(C)c(S(=O)(=O)Nn2cnnc2)c(C)c1	inactive
O=C(Nc1ccccc1F)N1C[C@@H]2[C@H](c3ccccc31)[C@H](CO)N2C(=O)C1CC1	inactive
CO[C@H]1CN(C)C(=O)c2cc(NC(=O)Nc3cc(Cl)cc(Cl)c3)ccc2OC[C@H](C)NC[C@@H]1C	inactive
